Reference: ChEMBL document CHEMBL3988442, “University of Dundee, Small-Polar-MMV Screening Library” (2021)

Experiments:
[1] = biological target: T1, Aspartate--tRNA(Asp/Asn) ligase (Mycobacterium tuberculosis (strain ATCC 25618 / H37Rv)) (UniProt P9WFW3); experiment: Assay for Asp RNA synthetase-1 from Mycobacterium tuberculosis; format: functional; parameters: scale not given: direction of the effect not stated beside the values; conditions: 30 µM; also: in the data most compounds retested in dose-response had high values
T1 sequence (whole entry): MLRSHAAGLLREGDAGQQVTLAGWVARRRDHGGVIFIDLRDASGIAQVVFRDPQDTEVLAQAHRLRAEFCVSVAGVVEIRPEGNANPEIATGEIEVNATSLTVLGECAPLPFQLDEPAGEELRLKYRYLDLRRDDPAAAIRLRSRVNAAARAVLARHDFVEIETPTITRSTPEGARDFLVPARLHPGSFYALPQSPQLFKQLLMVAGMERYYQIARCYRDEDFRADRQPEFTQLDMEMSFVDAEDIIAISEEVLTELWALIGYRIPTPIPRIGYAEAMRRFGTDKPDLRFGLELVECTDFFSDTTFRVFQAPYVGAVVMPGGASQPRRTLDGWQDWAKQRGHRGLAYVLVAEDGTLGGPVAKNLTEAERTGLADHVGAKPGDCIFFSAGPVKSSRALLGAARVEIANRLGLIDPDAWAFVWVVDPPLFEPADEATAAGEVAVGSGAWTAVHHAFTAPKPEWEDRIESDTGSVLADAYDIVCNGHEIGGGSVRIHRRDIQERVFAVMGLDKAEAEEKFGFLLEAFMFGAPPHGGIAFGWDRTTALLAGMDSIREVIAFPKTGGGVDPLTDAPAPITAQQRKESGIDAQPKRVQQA

[2] = biological target: Shiga toxin 2 (Escherichia coli O157:H7) (UniProt P09385+P09386); experiment: E. coli 0.157:H7 Shiga Toxin SOP - stx2 screening assay; format: functional; parameters: scale not given: direction of the effect not stated beside the values; conditions: 30 µM

Structure (SMILES)	Percent Effect [1]	Percent Effect [2]
CCN1CCN(C2CCN(Cc3nc(-c4ccoc4)no3)CC2)C1=O	1.49%	22.7%
CC(C(N)=O)S(=O)(=O)Cc1cc(Cl)c2c(c1)OCO2 (centres undefined)	-7.47%	26.2%
CCn1cc(CN2CCC(c3nnc(CN(C)C)n3CC)CC2)cn1	-2.35%	-57.2%
O=C(c1ccccc1N1CCOCC1)N1CCCC(n2cccn2)C1 (centres undefined)	0.062%	19.5%
CCc1nc(C)c(C(=O)NCCNc2cnccn2)s1	4.33%	8.72%
COc1ccc(C(=O)NS(=O)(=O)c2cncc(Br)c2)cc1OC	0.457%	3.4%
c1ccc(N2CCOC3(CCCN(c4nncs4)C3)C2)nc1 (centres undefined)	6.43%	1.67%
O=C(O)c1cc2c(nc1O)CC(c1cccc(Cl)c1)CC2=O (centres undefined)	0.494%	-22.1%
O=C(NCc1cc(O)ncn1)C1CCOc2ccccc2C1 (centres undefined)	-6.23%	16%
CC(C)NC(=O)Cn1cc(-c2ccccc2)cn1	-0.189%	2.98%
COCc1cnc2n1CCN(C(=O)C1=CCCCC1)C2C (centres undefined)	-0.348%	-61.5%
COCC1c2c(cnn2C)CCN1Cc1ccc(F)cc1 (centres undefined)	1.28%	-4.17%
Cc1nc(C2CCN(C(=O)c3ccc(=O)n(C)c3)CC2)c2sccn12	3.56%	-17.4%
Cc1ccc(C(CNCc2cnn(C(C)C)c2)N2CCOCC2)s1 (centres undefined)	-4.07%	-11%
CN(C)C(CNC(=O)NCCc1cccc(O)c1)c1ccco1 (centres undefined)	2.5%	-5.55%
CCCS(=O)(=O)N1CCC2(CN(c3ccsc3)C(=O)CN2C)C1 (centres undefined)	-3.98%	-8.23%
CC(=O)c1cccc(NC(=O)COc2c(C)n(C)ccc2=O)c1	1.07%	-59.3%
